PubChem BioAssay (NCI)
This is part of a sample that, as a whole, favours compounds with a hit. Of some 83,000 tested, about 20% had one in any assay.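 For each line, cells grew in 96-well plates with the test compound present at a single concentration for 48 hours.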 Unmarked numbers belong to inactive results. The source made the active and inactive calls. Rule for the calls: active = growth percent below 10; inactive = the rest.

Tests used:
Experiment in all cases: NCI-60 one-dose screen, 48 h (100 = growth as untreated, 0 = no growth, -100 = all killed)
Settings in all cases: 10 µM unless noted
[1] = tested on: HCT-15 colon
[2] = tested on: HT29 colon
[3] = tested on: SNB-75 CNS
[4] = tested on: SNB-19 CNS
[5] = tested on: U251 CNS
[6] = tested on: PC-3 prostate
[7] = tested on: SK-MEL-5 melanoma
[8] = tested on: UACC-62 melanoma
[9] = tested on: LOX IMVI melanoma
[10] = tested on: SK-MEL-28 melanoma
[11] = tested on: SK-MEL-2 melanoma
[12] = tested on: EKVX NSCLC
[13] = tested on: SN12C renal
[14] = tested on: UO-31 renal
[15] = tested on: TK-10 renal
[16] = tested on: ACHN renal
[17] = tested on: CAKI-1 renal
[18] = tested on: A498 renal
[19] = tested on: CCRF-CEM leukemia
[20] = tested on: MOLT-4 leukemia

| Structure (SMILES) | growth [1] | growth [2] | growth [3] [%] | growth [4] | growth [5] | growth [6] | growth [7] | growth [8] | growth [9] | growth [10] | growth [11] | growth [12] | growth [13] | growth [14] | growth [15] | growth [16] | growth [17] | growth [18] | growth [19] | growth [20] |
| --- | --- | --- | --- | --- | --- | --- | --- | --- | --- | --- | --- | --- | --- | --- | --- | --- | --- | --- | --- | --- |
| NC(N)=Nc1ccc(Oc2cccc(Nc3ccc(Cl)c(C(F)(F)F)c3)c2)cc1 | 79.5% | 49% | 47.4 | 24.8% | -27.6% (active) | 28.3% | 43.9% | 40.1% | -62.4% (active) | 67.7% | 83.7% | 36.1% | 27.1% | 76.2% | 82.6% | 74% | 39.8% | 36.7% | 17.5% | 17.8% |
| CN(Cc1ccccc1)S(=O)(=O)/N=C1\NC(=O)NC1=C(Cl)Cl | -69% (active) | 48% | 107 | 68.6% | 18.8% | 35.6% | 95.7% | 62.2% | -84.5% (active) | 11.2% | 87.8% | 86.2% | 18.4% | 93.3% | 44.1% | -90.8% (active) | 86.8% | 70.8% | -12.8% (active) | 10.3% |
| N=c1c2cc(-c3ccccc3)oc2ncn1/N=C/c1ccc(Br)cc1 | 57.9% | 102% | 58 | 74.9% | 45.9% | 75.3% | 97.1% | 90.4% | 45.3% | 77.8% | 104% | 79.4% | 60% | 85.4% | 111% | 19.3% | 88.5% | 80.4% | 68.7% | 85% |
| NC(N)=Nc1ccc(Oc2cccc(Oc3ccc(Cl)c(C(F)(F)F)c3)c2)cn1 | -83.7% (active) | -68.4% (active) | 73.3 | -84.5% (active) | -82.2% (active) | -93.8% (active) | 14.3% | -77.5% (active) | -88.6% (active) | -29.4% (active) | -36.3% (active) | -7.2% (active) | -86.6% (active) | 49.7% | -27.1% (active) | -99.7% (active) | 9.01% (active) | 15.1% | -29.8% (active) | -48.7% (active) |
| CCN(CC)c1cn(-c2ccc(S(N)(=O)=O)cc2)nn1 | 105% | 97.9% | 83 | 102% | 100% | 101% | 104% | 94.9% | 106% | 105% | 109% | 105% | 105% | 91.8% | 103% | 106% | 93.9% | 83.4% | 106% | 97.7% |
| CCCCNNC(=O)c1ccc(-c2cccc(F)c2F)cc1 | 55.1% | 10.6% | 80.7 | 54.6% | 36% | 45.9% | 5.84% (active) | 8.48% (active) | 21.8% | 25.7% | 26.8% | 45.3% | 56.3% | 3.46% (active) | 13.3% | 22.4% | 30.9% | -6.27% (active) | 27.4% | 27.7% |
| Nc1ccccc1NC(=O)c1ccc(NC(=O)C/C=C/c2cccnc2)cn1 | 21.4% | 12.9% | 29.4 | 33.1% | 15.6% | 31.6% | -75.9% (active) | 0.71% (active) | 1.78% (active) | -34% (active) | 15.9% | 52.9% | 25.2% | 0.829% (active) | 17.4% | 26.1% | 29.2% | -35.3% (active) | 15.8% | 17.3% |
| CCO/C=N/C1=C(C#N)C(c2ccc(OC)cc2)c2sc3c(C)cccc3c2O1 (stereo not given) | 18.2% | 10% | 28.2 | 28.3% | 22.1% | 9.28% (active) | 39.5% | 17.3% | 34.8% | 55.7% | 36.5% | 39.9% | 25.2% | 34.3% | 78.5% | 37.6% | 33.3% | -15.6% (active) | -2.18% (active) | 16.4% |
| C[C@H]1c2[nH]c3ccccc3c2C[C@H]2C(=O)N(CCCCCCC(=O)NO)CC(=O)N21 | 99.3% | 86.8% | 82.1 | 84.8% | 85.2% | 77.7% | 83% | 69.6% | -8.74% (active) | 78.9% | 76.3% | 85.3% | 88.5% | 83.3% | 90.3% | 90.1% | 87.8% | 83.2% | 36.9% | 52.3% |
| COC(=O)c1[nH]nc2c1C1(C(=O)N(C)c3ccccc31)C(C#N)=C(N)O2 (stereo not given) | 101% | 104% | 91.5 | 101% | 105% | 91% | 99.4% | 96.1% | 97% | 105% | 105% | 99.3% | 97.9% | 79.7% | 102% | 97.9% | 91.1% | 90.2% | 109% | 112% |
| NC(N)=Nc1ccc(Oc2cccc(Nc3ccc(Cl)cc3)c2)cn1 | -48.7% (active) | 4.94% (active) | 22.9 | 23.8% | -71.2% (active) | -77.5% (active) | 48.8% | 43.3% | -96.9% (active) | 49.4% | 64.6% | 16.1% | 12.3% | 39.1% | 50% | 30.9% | 27.3% | -4.07% (active) | -6.22% (active) | -12.8% (active) |
| COc1ccccc1-n1cc(C#N)c(N)c1C(=O)c1ccc(C)cc1 | 47.1% | 73.7% | 82 | 77.1% | 79.4% | 74.5% | 92% | 22.2% | 80.1% | 73.9% | 79.1% | 89.1% | 91.1% | 90% | 102% | 101% | 78.5% | 74.9% | 85.6% | 83.1% |
| Cc1cc(C)n(C(=O)c2sc(=S)n(-c3ccccc3)c2N=Nc2c(N)n[nH]c2N)n1 | 108% | 103% | 109 | 105% | 104% | 98.7% | 103% | 98.2% | 101% | 106% | 110% | 102% | 105% | 84.8% | 122% | 102% | 98.9% | 92.8% | 95.5% | 105% |
| O=C(CN1CCN(c2cc(=O)n(-c3ccccc3)c3ccccc23)CC1)Nc1nc(-c2ccccc2)cs1 | 25.2% | 73% | 71.6 | 85.2% | 59.2% | 32.5% | 5.29% (active) | 63.9% | 49.4% | 71.2% | 88.9% | 45.5% | 82.1% | 41.6% | 97.7% | 63.8% | 61.4% | 66.2% | 39.6% | 17.8% |
| Cn1ccnc1C(=O)/C=C/c1ccc(CNC(=O)c2ccc(S(F)(F)(F)(F)F)cc2)cc1 | -5.91% (active) | 10.4% | 57.6 | 3.58% (active) | 8.6% (active) | 26.4% | 61.3% | 31.2% | -80.3% (active) | 82.4% | 92.9% | 40% | 25.6% | 34.7% | 91.1% | 49.8% | 47% | 73.5% | 2.63% (active) | 0.864% (active) |
